For part of these data: Results with a measured potency or affinity are listed apart. The list shows a part of the results. Activity calls are given as the source filed them.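 Rule for the calls, unless noted: active = primary screen inhibitor hit that blocks the TRPC4 channel at some tested dose, yielding a dose curve; inactive = the rest.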
Tests used:
[1] = nonspecific thallium flux increase in parental CHO-K1, confirmation, counter-screen for KCNQ2 potentiator project, cell-based, FluxOR thallium flux, duplicate (AID 2282;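 active = signal rise of at least 3 SD above the untreated control mean, in both duplicate wells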;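 note: counter screen of KCNQ2 potentiator hits so any rise reflects channel-independent effects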); conditions: parental CHO-K1 cells, FluxOR thallium flux fluorescence; at 10 µM; hits give high values; zero = vehicle mean+3SD, 100% = vehicle-minus-blank window
[2] = target: Potassium voltage-gated channel subfamily KQT member 1 (Homo sapiens) (UniProt P51787); assay: human KCNQ1 channel potentiation off-target, confirmation, selectivity assay for KCNQ2 potentiator project, cell-based, CHO, FluxOR thallium flux (AID 2283;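 active = fluorescence ratio rise of at least 3 SD of vehicle wells above their mean, in both replicate wells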;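 note: 0% = vehicle mean plus 3 SD and 100% = vehicle minus unstimulated blank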); conditions: CHO KCNQ1 stable, FluxOR thallium flux fluorescence; at 10 µM; hits give high values; beyond 3SD, as % of vehicle-control signal
[3] = target: Potassium voltage-gated channel subfamily KQT member 2 (Rattus norvegicus) (UniProt O88943); assay: rat KCNQ2 channel potentiators, confirmation, cell-based, CHO, FluxOR thallium flux, duplicate (AID 2287;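 active = fluorescence ratio rising 3 SD or more over the vehicle control mean in both replicates, plus primary screen hit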;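 note: peak minus minimum thallium fluorescence divided by baseline after K/Tl stimulus; 0% = vehicle mean plus 3 SD and 100% = vehicle minus unstimulated blank difference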); conditions: CHO-KCNQ2 cells, FluxOR thallium flux fluorescence; at 10 µM; hits give high values
[4] = test system: TRPC4 beta (transient receptor potential cation channel C4), mouse; assay: activators of mouse TRPC4 channel, confirmation, cell-based, Fluo4 calcium, HEK293 TRPC4beta/mu-opioid, duplicates, 10 µM (AID 2426;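 active = fluorescence ratio normalized to control raised more than 50% in primary screen plus both repeat runs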;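 for activation: percent rise of integrated ratio over buffer wells lacking compound which define 0%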); conditions: Fluo4 calcium fluorescence, at 10 µM; hits give high values
[5] = test system: transient receptor potential cation channel C4 beta (TRPC4), mouse; assay: activators of mouse TRPC4 channel, confirmation, cell-based, second round, Fluo4, HEK293 TRPC4beta/mu-opioid, 1 µM (AID 2461;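 active = primary screen active and over 50% activation in each of two duplicate runs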); conditions: Fluo4 calcium fluorescence, at 1 µM; hits give high values
[6] = test system: TRPC4 (transient receptor potential cation channel C4 beta), mouse; assay: positive allosteric modulators of mouse TRPC4, confirmation, cell-based, second round, Fluo-4, HEK293 TRPC4beta/mu-opioid, 1 µM (AID 2554;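 active = primary screen hit whose fluorescence ratio, in both repeats, exceeds the weak agonist control mean by 3 SD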); conditions: DAMGO EC20, Fluo-4 calcium flux, at 1 µM; hits give high values
[7] = test system: TRPC4 beta (transient receptor potential cation channel C4), mouse; assay: positive allosteric modulators of mouse TRPC4, confirmation, cell-based, Fluo-4, HEK293 TRPC4beta/mu-opioid (AID 2555;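 active = primary screen hit whose calcium fluorescence ratio, in both repeats, exceeds the weak agonist control mean by 3 SD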); conditions: DAMGO EC20, Fluo-4 calcium flux, at 10 µM; hits give high values
[8] = target: Short transient receptor potential channel 4 (Mus musculus) (UniProt Q9QUQ5); assay: inhibitors of mouse TRPC4 channel, confirmation, cell-based, Fluo4, HEK293 TRPC4beta/mu-opioid (AID 2636;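 active = calcium signal cut by more than 3 SD below the full-agonist control yet still positive, in both repeats and the earlier primary screen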); conditions: DAMGO, Fluo4 calcium flux, at 10 µM; hits give high values
[9] = target: Short transient receptor potential channel 4 (Mus musculus) (UniProt Q9QUQ5); assay: inhibitors of mouse TRPC4 channel, confirmation, cell-based, second round, Fluo4, HEK293 TRPC4beta/mu-opioid, 1 µM (AID 2637;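 active = calcium signal ratio cut to more than 3 SD under the fully stimulated control mean yet still positive, in both repeats and the primary screen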); conditions: Fluo4 calcium flux, DAMGO, at 1 µM; hits give high values
[10] = target: Short transient receptor potential channel 4 (Mus musculus) (UniProt Q9QUQ5); assay: TRPC4 positive allosteric modulators, dose response, cell-based, HEK293 TRPC4/mu-opioid, Fluo-4 calcium, EC20 DAMGO (AID 434941;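 active = earlier screen potentiator hit that boosts the TRPC4 ion channel at some dose, with a dose response; inactive = no potentiation, no dose response, or not a prior hit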;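 note: calcium entry triggered by an EC20 dose of DAMGO at the co-expressed mu-opioid receptor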)
[11] = target: Short transient receptor potential channel 4 (Mus musculus) (UniProt Q9QUQ5); assay: mouse TRPC4 channel inhibitors, dose response, cell-based, HEK293 TRPC4/mu-opioid, Fluo-4 calcium (AID 434942)
[12] = target: Short transient receptor potential channel 6 (Mus musculus) (UniProt Q61143); assay: inhibition of mouse TRPC6 channel, confirmation, selectivity assay for TRPC4 inhibitor project, cell-based, HEK293, membrane potential dye, duplicate (AID 434948;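 active = active in primary screen and both duplicates, each dropping signal beyond three positive-control SD with fluorescence still positive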); conditions: HEK293 TRPC6, membrane potential dye fluorescence, at 10 µM, stimulated with maximal-effect acetylcholine; hits give high values
[13] = target: Short transient receptor potential channel 6 (Mus musculus) (UniProt Q61143); assay: activation of mouse TRPC6 channel, confirmation, selectivity assay for TRPC4 activator project, cell-based, HEK293, membrane potential dye, duplicate (AID 434950;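 active = membrane potential signal rise above negative control mean plus 3 SD in both duplicates, also active in the earlier TRPC4 screen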;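 for activation: 0% = buffer only wells and 100% = acetylcholine maximal-effect wells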); conditions: HEK293 TRPC6, membrane potential fluorescence, at 10 µM; hits give high values
[14] = target: Short transient receptor potential channel 6 (Mus musculus) (UniProt Q61143); assay: TRPC6 potentiation by TRPC4 potentiator hits, confirmation, selectivity assay for TRPC4 potentiator project, HEK293 cells, membrane potential dye, duplicate (AID 434952;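 active = compound raising the membrane signal above positive-control mean plus 3 SD in both repeats, and a primary screen hit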); conditions: HEK293 TRPC6, membrane potential dye fluorescence, at 10 µM, maximal acetylcholine added after compound; hits give high values
[15] = target: Short transient receptor potential channel 4 (Mus musculus) (UniProt Q9QUQ5); assay: calcium flux activators in TRPC4/5HT1a cells, counter-screen for TRPC4 activator project, cell-based, second counter screen, HEK293 TRPC4/5HT1a, Fluo-4 (AID 434977;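 active = calcium signal rise above buffer-control mean plus 5 SD in both duplicates, and also a hit in the primary screen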;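 for activation: plate controls were assay buffer for no effect and maximal serotonin response for full effect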); conditions: Fluo-4 calcium flux, at 10 µM; hits give high values
[16] = calcium flux inhibitors in TRPC4/5HT1a cells, confirmation, counter-screen for TRPC4 inhibitor project, cell-based, second counter screen, HEK293 TRPC4/5HT1a, Fluo-4 (AID 434978;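 active = primary screen active whose calcium signal fell more than 3 SD beyond the full-serotonin control mean in both duplicate plates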;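 note: serotonin given first at submaximal then at maximal dose after compound preincubation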); conditions: Fluo-4 calcium flux, at 10 µM, serotonin added to trigger calcium flux; hits give high values
[17] = test system: TRPC4 (mouse), co-expressed with 5HT1a in HEK293; assay: calcium flux potentiators in TRPC4/5HT1a cells, confirmation, counter-screen for TRPC4 potentiator project, cell-based, second counter screen, HEK293 TRPC4/5HT1a, Fluo-4 (AID 434979;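 active = signal rise over 3 SD above mean of control wells given weak agonist, in both repeats and first screen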); conditions: Fluo-4 calcium flux, at 10 µM, serotonin added at its EC20 dose; hits give high values
[18] = calcium flux activation in mu-opioid HEK293 cells, confirmation, counter-screen for TRPC4 activator project, cell-based, HEK293 mu-opioid receptor line (AID 449723;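 active = hit in primary screen, with calcium signal over 5 SD above buffer well mean in both duplicates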;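 note: counter screen cells carry the mu-opioid receptor alone and lack TRPC4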); conditions: Fluo-4 calcium fluorescence, at 10 µM; hits give high values
[19] = calcium flux enhancement in mu-opioid HEK293 cells, confirmation, counter-screen for TRPC4 allosteric potentiator project, cell-based, HEK293 mu-opioid receptor line (AID 449724;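 active = calcium signal rise more than 3 SD above the low-dose agonist control mean, in both duplicate plates and the primary screen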); conditions: Fluo-4 calcium flux, at 10 µM, compound added before EC20 DAMGO stimulus; hits give high values
[20] = target: Short transient receptor potential channel 4 (Mus musculus) (UniProt Q9QUQ5); assay: mouse TRPC4 channel activators, dose response, cell-based, HEK293 TRPC4/mu-opioid, Fluo-4 calcium (AID 434937;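 active = primary screen activator hit with a dose response curve and TRPC4 channel activation at any tested dose; inactive = no activation, no dose response, or not a primary hit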)

Sequence of Short transient receptor potential channel 6 (Mus musculus) (Q61143 whole entry, looked up): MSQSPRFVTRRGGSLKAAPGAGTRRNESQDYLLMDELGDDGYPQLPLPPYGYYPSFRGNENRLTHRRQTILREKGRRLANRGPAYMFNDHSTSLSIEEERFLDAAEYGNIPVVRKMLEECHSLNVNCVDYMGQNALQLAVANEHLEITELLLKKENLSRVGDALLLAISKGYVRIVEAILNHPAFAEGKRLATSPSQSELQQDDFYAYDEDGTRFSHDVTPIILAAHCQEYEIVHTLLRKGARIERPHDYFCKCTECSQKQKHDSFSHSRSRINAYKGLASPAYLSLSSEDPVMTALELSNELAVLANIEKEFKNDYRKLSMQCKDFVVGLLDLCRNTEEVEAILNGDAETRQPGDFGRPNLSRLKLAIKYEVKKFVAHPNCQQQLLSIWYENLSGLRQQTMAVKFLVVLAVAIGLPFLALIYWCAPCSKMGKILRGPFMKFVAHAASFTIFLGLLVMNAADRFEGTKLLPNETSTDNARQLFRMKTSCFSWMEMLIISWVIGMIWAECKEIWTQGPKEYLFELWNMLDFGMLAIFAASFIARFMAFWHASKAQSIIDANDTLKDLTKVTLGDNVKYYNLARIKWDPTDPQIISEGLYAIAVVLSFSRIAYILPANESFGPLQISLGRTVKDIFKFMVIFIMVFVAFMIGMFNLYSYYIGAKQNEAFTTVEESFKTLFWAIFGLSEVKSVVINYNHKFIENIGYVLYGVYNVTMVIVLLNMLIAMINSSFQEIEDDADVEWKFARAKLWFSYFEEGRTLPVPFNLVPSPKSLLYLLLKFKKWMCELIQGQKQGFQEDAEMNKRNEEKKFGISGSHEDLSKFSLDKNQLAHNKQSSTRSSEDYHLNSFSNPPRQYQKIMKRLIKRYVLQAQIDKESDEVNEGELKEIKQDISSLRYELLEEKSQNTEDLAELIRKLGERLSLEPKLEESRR
Sequence of Potassium voltage-gated channel subfamily KQT member 2 (Rattus norvegicus) (O88943 whole entry, looked up): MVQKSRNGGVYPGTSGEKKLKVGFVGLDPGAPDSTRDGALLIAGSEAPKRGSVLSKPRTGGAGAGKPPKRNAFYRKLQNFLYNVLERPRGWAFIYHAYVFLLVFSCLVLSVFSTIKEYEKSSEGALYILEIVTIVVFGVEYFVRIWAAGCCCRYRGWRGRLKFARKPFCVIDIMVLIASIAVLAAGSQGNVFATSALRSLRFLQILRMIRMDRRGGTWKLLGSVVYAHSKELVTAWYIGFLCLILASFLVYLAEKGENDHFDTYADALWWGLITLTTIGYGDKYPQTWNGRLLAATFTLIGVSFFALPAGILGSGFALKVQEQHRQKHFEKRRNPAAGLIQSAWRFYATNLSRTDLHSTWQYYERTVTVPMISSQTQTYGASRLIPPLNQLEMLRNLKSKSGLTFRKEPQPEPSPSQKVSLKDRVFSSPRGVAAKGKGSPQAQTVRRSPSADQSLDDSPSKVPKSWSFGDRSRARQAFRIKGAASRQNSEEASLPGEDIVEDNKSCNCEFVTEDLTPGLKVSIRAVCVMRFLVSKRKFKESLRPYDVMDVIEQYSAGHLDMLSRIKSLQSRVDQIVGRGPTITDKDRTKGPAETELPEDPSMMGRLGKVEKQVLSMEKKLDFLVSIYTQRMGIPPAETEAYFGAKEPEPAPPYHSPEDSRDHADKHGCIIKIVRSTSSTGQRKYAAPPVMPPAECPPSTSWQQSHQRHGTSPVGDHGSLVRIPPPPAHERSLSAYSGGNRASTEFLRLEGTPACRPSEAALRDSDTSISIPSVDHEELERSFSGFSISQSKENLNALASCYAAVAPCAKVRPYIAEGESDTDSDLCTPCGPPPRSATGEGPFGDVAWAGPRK
Sequence of Potassium voltage-gated channel subfamily KQT member 1 (Homo sapiens) (P51787 whole entry, looked up): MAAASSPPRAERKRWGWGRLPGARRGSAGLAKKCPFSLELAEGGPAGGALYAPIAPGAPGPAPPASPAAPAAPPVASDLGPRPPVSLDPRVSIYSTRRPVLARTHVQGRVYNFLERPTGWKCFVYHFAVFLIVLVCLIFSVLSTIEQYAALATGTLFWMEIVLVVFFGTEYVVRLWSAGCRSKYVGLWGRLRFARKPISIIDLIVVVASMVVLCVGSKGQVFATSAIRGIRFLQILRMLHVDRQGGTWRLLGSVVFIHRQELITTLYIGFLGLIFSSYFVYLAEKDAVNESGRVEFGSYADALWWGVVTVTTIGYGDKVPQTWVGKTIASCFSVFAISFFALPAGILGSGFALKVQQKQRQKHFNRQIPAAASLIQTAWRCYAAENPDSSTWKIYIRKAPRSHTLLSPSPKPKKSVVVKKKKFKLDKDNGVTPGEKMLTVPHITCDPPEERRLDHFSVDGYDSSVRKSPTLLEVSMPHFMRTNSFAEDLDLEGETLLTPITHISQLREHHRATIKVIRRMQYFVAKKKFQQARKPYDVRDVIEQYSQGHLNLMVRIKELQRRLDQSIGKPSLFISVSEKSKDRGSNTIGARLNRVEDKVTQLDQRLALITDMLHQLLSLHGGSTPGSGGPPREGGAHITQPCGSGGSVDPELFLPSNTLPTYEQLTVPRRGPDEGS
Sequence of Short transient receptor potential channel 4 (Mus musculus) (Q9QUQ5 whole entry, looked up): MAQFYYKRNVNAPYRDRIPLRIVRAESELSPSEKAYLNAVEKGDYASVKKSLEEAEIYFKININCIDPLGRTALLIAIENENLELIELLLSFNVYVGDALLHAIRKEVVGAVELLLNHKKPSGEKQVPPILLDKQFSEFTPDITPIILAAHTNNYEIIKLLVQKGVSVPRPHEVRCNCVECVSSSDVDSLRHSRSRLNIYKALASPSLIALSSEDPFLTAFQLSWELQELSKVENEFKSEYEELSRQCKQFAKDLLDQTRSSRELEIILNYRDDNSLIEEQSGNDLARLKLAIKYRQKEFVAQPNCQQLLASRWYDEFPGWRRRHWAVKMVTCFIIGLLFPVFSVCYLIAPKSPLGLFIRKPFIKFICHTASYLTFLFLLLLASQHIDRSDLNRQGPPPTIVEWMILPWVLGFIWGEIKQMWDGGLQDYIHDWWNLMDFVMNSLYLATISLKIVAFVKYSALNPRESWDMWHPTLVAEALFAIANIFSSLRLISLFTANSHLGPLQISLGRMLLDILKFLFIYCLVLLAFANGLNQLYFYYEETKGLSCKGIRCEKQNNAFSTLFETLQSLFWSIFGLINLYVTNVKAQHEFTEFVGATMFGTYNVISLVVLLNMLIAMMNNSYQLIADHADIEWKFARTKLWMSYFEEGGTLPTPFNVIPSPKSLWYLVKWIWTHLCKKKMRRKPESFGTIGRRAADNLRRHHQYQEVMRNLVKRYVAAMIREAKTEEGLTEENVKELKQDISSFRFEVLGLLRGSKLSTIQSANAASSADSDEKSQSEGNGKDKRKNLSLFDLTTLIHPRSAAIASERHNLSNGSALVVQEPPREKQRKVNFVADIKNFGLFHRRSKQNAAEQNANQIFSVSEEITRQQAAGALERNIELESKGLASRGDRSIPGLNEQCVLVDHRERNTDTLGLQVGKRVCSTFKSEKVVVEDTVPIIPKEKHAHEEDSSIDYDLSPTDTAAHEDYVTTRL

O=c1c2cc(Br)ccc2nc(-c2cccc(Cl)c2)n1O
inactive: activity increase over 3SD of controls [1] -14.4% | outcome [5] | outcome [6] | outcome [7] | outcome [8] | outcome [9] | outcome [10] | outcome [11] | outcome [12] | outcome [14] | outcome [16] | outcome [17] | outcome [19]
active: activation over 3SD threshold [2] 68.1% | potentiation, less the hit threshold [3] 84.4% | activation [4] 223% | activation [13] 38.5% | activation [15] 63.4% | activation [18] 20.3%

COc1cc(/C=C2\C(=N)N3N=C(S(C)(=O)=O)SC3=NC2=O)ccc1OC(=O)c1cccs1
active: inhibition [8] 86%
inactive: outcome [4] | outcome [5] | outcome [6] | outcome [7] | outcome [9] | outcome [20] | outcome [10] | outcome [11] | outcome [12] | outcome [13] | outcome [14] | outcome [15] | outcome [16] | outcome [17] | outcome [18] | outcome [19]

CCn1c(C)nc2cc(C(=O)N/N=C/c3cccc(O)c3O)ccc21
inactive: outcome [4] | outcome [5] | outcome [8] | outcome [9] | outcome [20] | outcome [10] | outcome [11] | outcome [12] | outcome [13] | outcome [14] | outcome [15] | outcome [16] | outcome [18] | outcome [19]
active: potentiation [6] 79% | potentiation [7] 50% | potentiation [17] 23%

CCCCOc1ccc(CSC(=N)N)cc1[N+](=O)[O-]
inactive: outcome [4] | outcome [5] | outcome [6] | outcome [7] | outcome [8] | outcome [9] | outcome [20] | outcome [10] | outcome [11] | outcome [12] | outcome [13] | outcome [14] | outcome [15] | outcome [16] | outcome [18] | outcome [19]
active: potentiation [17] 22.3%

Cc1cc(C(=O)OCC(=O)Nc2ccc(F)c(F)c2)c(C)o1
inactive: activity increase over 3SD of controls [1] -17.5% | activation over 3SD threshold [2] -23.1%
active: potentiation, less the hit threshold [3] 17.6%

O=C(NCCc1ccccc1)c1cnc2ccccc2n1
inactive: outcome [4] | outcome [5] | outcome [6] | outcome [8] | outcome [9] | outcome [20] | outcome [10] | outcome [11] | outcome [12] | outcome [13] | outcome [14] | outcome [15] | outcome [16] | outcome [18] | outcome [19]
active: potentiation [7] 19% | potentiation [17] 27.4%

COc1ccc(NC(=O)CCCC2CCCCC2)c(OC)c1
inactive: activity increase over 3SD of controls [1] -19.3% | activation over 3SD threshold [2] -6.1%
active: potentiation, less the hit threshold [3] 80%

Cn1c2ccccc2c(=O)c2c(=O)n(-c3ccccc3)c(-c3ccc(C(C)(C)C)cc3)nc21
inactive: outcome [4] | outcome [5] | outcome [6] | outcome [7] | outcome [8] | outcome [9] | outcome [20] | outcome [10] | outcome [11] | outcome [12] | outcome [13] | outcome [14] | outcome [15] | outcome [16] | outcome [17] | outcome [18] | outcome [19]

CCCc1c(-c2ccc(O)cc2)nn(-c2ccc(O)cc2)c1-c1ccc(O)cc1
active: potentiation [7] 20% | potentiation [17] 23.9%
inactive: outcome [4] | outcome [5] | outcome [6] | outcome [8] | outcome [9] | outcome [20] | outcome [10] | outcome [11] | outcome [12] | outcome [13] | outcome [14] | outcome [15] | outcome [16] | outcome [18] | outcome [19]

O=C(O)c1ccc(NC(=O)c2cn(-c3ccccc3)nc2-c2ccc(Br)cc2)cc1
inactive: outcome [4] | outcome [5] | outcome [6] | outcome [7] | outcome [8] | outcome [9] | outcome [20] | outcome [10] | outcome [11] | outcome [12] | outcome [13] | outcome [14] | outcome [15] | outcome [16] | outcome [17] | outcome [18] | outcome [19]

CCCN(C(=O)COC(=O)C12CCC(=O)N1c1ccccc1S2)c1c(N)n(Cc2ccccc2)c(=O)[nH]c1=O (centres undefined)
active: inhibition [8] 52% | activation [13] 28%
inactive: outcome [4] | outcome [5] | outcome [6] | outcome [7] | outcome [9] | outcome [20] | outcome [10] | outcome [11] | outcome [12] | outcome [14] | outcome [15] | outcome [16] | outcome [17] | outcome [18] | outcome [19]

C/C(=N\NC(=O)COc1ccc(C)cc1C(C)C)c1ccc(-n2ccnc2)cc1
active: potentiation [17] 10.4%
inactive: outcome [4] | outcome [5] | outcome [6] | outcome [7] | outcome [8] | outcome [9] | outcome [20] | outcome [10] | outcome [11] | outcome [12] | outcome [13] | outcome [14] | outcome [15] | outcome [16] | outcome [18] | outcome [19]

Cc1cccc(Cn2c(=O)c3c(nc4n3CCCN4Cc3ccccc3)n(C)c2=O)c1
inactive: outcome [4] | outcome [5] | outcome [8] | outcome [9] | outcome [20] | outcome [10] | outcome [11] | outcome [12] | outcome [13] | outcome [14] | outcome [15] | outcome [16] | outcome [18] | outcome [19]
active: potentiation [6] 14% | potentiation [7] 120% | potentiation [17] 75.2%

CC(C)(C)C1CCC(C(=O)NCC(c2cccs2)N2CCOCC2)CC1 (centres undefined)
active: potentiation, less the hit threshold [3] 13.3%
inactive: activity increase over 3SD of controls [1] -27.5% | activation over 3SD threshold [2] -18.7%

Cc1ccc(C(C)C)c(OCCCCN2CCNCC2)c1
inactive: outcome [4] | outcome [5] | outcome [7] | outcome [8] | outcome [9] | outcome [20] | outcome [10] | outcome [11] | outcome [12] | outcome [13] | outcome [14] | outcome [15] | outcome [16] | outcome [18] | outcome [19]
active: potentiation [6] 11% | potentiation [17] 23.8%

CN(CCNS(=O)(=O)c1ccc2c(c1)oc(=O)n2C)Cc1ccccc1
inactive: outcome [4] | outcome [5] | outcome [6] | outcome [8] | outcome [9] | outcome [20] | outcome [10] | outcome [11] | outcome [12] | outcome [13] | outcome [14] | outcome [15] | outcome [16] | outcome [18] | outcome [19]
active: potentiation [7] 8% | potentiation [17] 13.7%

CC(Nc1nc(N2CCCC2)nc2ccccc12)c1ccccc1 (centres undefined)
inactive: outcome [4] | outcome [5] | outcome [6] | outcome [7] | outcome [8] | outcome [9] | outcome [20] | outcome [10] | outcome [11] | outcome [12] | outcome [13] | outcome [14] | outcome [15] | outcome [16] | outcome [17] | outcome [18] | outcome [19]

— PubChem BioAssay
